These results are taken from PubChem BioAssay AID588413 (Sanford-Burnham Center for Chemical Genomics, 2011).

Screen size: about 340,000 compounds; about 2,500 (0.74%) were called active. Only a selection was taken, and actives are over-represented in it overall. A number with no mark means an inactive call.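 The calls were made as follows: active = inhibition above about 55% (limit read from the data); inactive = the rest.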

The test in a line: blockers of Gli reporter signaling – luciferase luminescence, Sufu-KO-LIGHT cells, uHTS, primary screen (AID 588413).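 Also: 0% = DMSO-treated cells and 100% = wells with medium but no cells.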 The settings on record: Sufu-KO-LIGHT fibroblasts, at 5 µM, stronger effect = higher value.
As for `CCCCn1c(SCC(=O)N2CCC(C(=O)OCC)CC2)nc2cc(S(N)(=O)=O)ccc21`, the inhibition is 6.66%.
As for `CCOc1ccc(/C=C(/C#N)c2nnc(N3CCOCC3)n2-c2ccccc2)cc1OC`, the inhibition was 4.23%.
For the molecule `CCOC(=O)CN(C(=O)COc1nc(-c2ccccc2)cc(C)c1C#N)c1ccc(F)cc1`, the inhibition is 5.59%.
In the case of `C/C(N)=C(\C#N)C(=O)NCCc1ccccn1`, the inhibition is -1.25%.
With `Cc1cc(C)c(C)c(S(=O)(=O)Nc2cccnc2)c1C`, the inhibition was 1.03%.
`COc1ccc(CCNC(=O)CCn2c(=O)c3ccccc3n(CC(=O)NCC3CCCO3)c2=O)cc1OC` (configuration not stated): the inhibition is 2.58%.
In the case of `CN(O)C(=S)c1ccccc1` it was 82.7% (active); in that of `COc1cc(C2C3C(=O)N(c4ccccc4)C(=O)C3ON2c2ccccc2)ccc1O` (configuration not stated), 1.38%; in that of `Cc1ccc(COc2ccc(C(=O)NN)cc2)cc1`, -19.9%.
In the case of `COc1ccc(Cl)cc1S(=O)(=O)N1CCN(CC(=O)C(C)(C)C)CC1`, the inhibition was -2.82%.
Regarding `Cc1ccc(NC(=O)c2sccc2C)cc1[N+](=O)[O-]`, the inhibition was -30.3%.
Regarding `COc1ccccc1CNC(=O)C1CCN(S(C)(=O)=O)CC1`, the inhibition was -3.13%.
In the case of `COc1ccc(C(=O)NCC(=O)N/N=C/c2ccc([N+](=O)[O-])o2)cc1OC` it was -0.07%; in that of `CC(=O)Cn1cnc2c(cnn2-c2ccccc2)c1=O`, -18.4%; in that of `CNc1ccc(SC#N)cc1`, 60.3% (active).
Regarding `Cc1ccc(Cl)cc1-c1ccc(/C=N/n2cnnc2)o1`, the inhibition is 20.2%.
On to `Cc1ccc(F)c(NC(=O)CCc2ccccc2)c1`, for which the inhibition is -20.7%.
As for `O=[N+]([O-])c1ccc(C=NN=Cc2ccc([N+](=O)[O-])cc2)cc1`, the inhibition was -0.85%.
With `O=C(Nc1cc2c3c(c1)C1CCCC1CN3CC1CCCC21)c1ccc([N+](=O)[O-])cc1` (configuration not stated), the inhibition was 72.5% (active).
In the case of `Cc1cc([N+](=O)[O-])ccc1NCc1cccc([N+](=O)[O-])c1` it was 8.75%; in that of `CCCN(c1ccc(C)cc1)c1nc(=O)c2cccnc2s1`, 11.6%.
As for `CC1CCc2sc(C(=O)NCC(c3ccco3)N3CCCCC3)cc2C1` (configuration not stated), the inhibition is 16.2%.
Regarding `Cc1ccccc1CS(=O)(=O)CC1(O)CCN(C(=O)c2cccc(C(F)(F)F)c2)CC1`, the inhibition was 0.32%.
In the case of `COCCN(Cc1ccccc1)C(=O)Cc1ccc(S(=O)(=O)N2CCOCC2)s1` it was 4.55%; in that of `C=CCC1(CC=C)CCCN1C(=O)c1cc(COc2ccc(-n3cncn3)cc2)on1`, 77.8% (active); in that of `CCOC(=O)C1CCCN(C(=O)C2CCN(S(=O)(=O)c3ccc(Cl)c(C(F)(F)F)c3)CC2)C1` (configuration not stated), 3.88%.
On to `Cc1ccsc1C(=O)OCC(=O)c1cc(C)n(CC2CCCO2)c1C` (configuration not stated), for which the inhibition was 72.1% (active).
As for `CCOC(=O)CNC(=O)CSc1nnc(-c2cccc(OC)c2)n1CC`, the inhibition is 7.3%.
Consider `C=CCn1c(C)cc(C2=NNC(=NCC)SC2)c1C`, for which the inhibition was 93% (active).
As to `CC(=O)Nc1ccccc1C(=O)C(=O)Nc1ccc(F)cc1`, the inhibition was -24.7%.
Regarding `O=C(CS(=O)(=O)c1cn(Cc2cccc(F)c2)c2ccccc12)N1CCCCC1`, the inhibition was 9.01%.
In the case of `CCn1cc(-c2cc(C(=O)O)on2)c(C)n1` it was -4.15%.
Take `COC(=O)c1cc(=O)n(-c2c(Cl)cc(C(F)(F)F)cc2Cl)[nH]1`: the inhibition is 5.78%.
Turning to `C=CCO/N=C/C1=C(O)C(C(=O)OC)C(C)(C)CC1=O` (configuration not stated), the inhibition is -5.83%.
In the case of `CCOc1cccc(/C=N/NC(=S)NCCN2CCOCC2)c1O` it was 81.1% (active); in that of `NC(=O)C1CCN(C(=O)c2cc(S(=O)(=O)N3CCN(c4ccccc4)CC3)ccc2Cl)CC1`, 3.01%.
For `Cn1c(=O)[nH]c2c(c(C(=O)O)nn2C)c1=O`, the inhibition is -2.41%.
As to `COCCn1c(C)cc(C(=O)COC(=O)/C=C/c2cccc(OC)c2)c1C`, the inhibition was 0.01%.
`CCc1cc2cc(OC)ccc2nc1SCC(=O)Nc1cc(OC)c(OC)cc1C(=O)O`: the inhibition was -8.77%.
Turning to `N#Cc1cccc(NC(=O)C2CCCN(C(=O)c3ccc(Cl)cc3)C2)c1` (configuration not stated), the inhibition was 0.96%.
Regarding `CC(=O)c1ccc(Oc2cc(C)nc(-n3nc(C)cc3C)n2)cc1`, the inhibition is 30.8%.
In the case of `Cc1ccc2c(c1)N(CC(=O)NCCc1ccc(Cl)cc1)C(=O)c1cccnc1O2` it was -9.76%; in that of `CC1CCCN(C(=O)Cn2c(=O)oc3ccccc32)C1` (configuration not stated), 1.13%; in that of `Cc1cc(NC(=O)c2cccc(N3C(=O)CCC3=O)c2)no1`, 98.8% (active).
In the case of `COC(=O)c1ccc(NCc2cc(O)ccc2O)cc1` it was 3.08%.
In the case of `NC(=O)C1=C[C@@H](c2ccc3c(c2)OCO3)C[C@@H](OCCCCO)O1` it was -4.81%; in that of `CC(=O)c1cccc(NC(=O)c2cc(C)nn2-c2ccccc2)c1`, 5.19%.
As to `Cc1nc2nc[nH]n2c(=O)c1C/C=C/c1ccccc1`, the inhibition was 26.2%.
With `CN(C)c1ccc(CNC2C3CC4CC(C3)CC2C4)cc1` (configuration not stated), the inhibition was 1.25%.
As to `c1ccc(-n2nnnc2N2CCOCC2)cc1`, the inhibition was 94.8% (active).
In the case of `COc1cc(C)cc(CN2CCC(Cc3ccccc3)CC2)c1O` it was 15.5%; in that of `CCOc1cccc(/C=N/N2C(=O)CSC2=S)c1O`, -1.42%.
Take `COc1ccc(C(=O)NCC(=O)N/N=C/c2cccnc2)cc1`: the inhibition is -0.02%.
In the case of `Cc1ccc(-n2ncc3c2CCCC3NC(=O)c2cnccn2)cc1C` (configuration not stated), the inhibition was 20.6%.
On to `O=C1C=C(c2ccnc3cc(Cl)ccc23)C[C@@H](c2ccc3c(c2)OCO3)C1`, for which the inhibition is 66.7% (active).
In the case of `O=C(c1snnc1-c1ccccc1)N1CCOCC1` it was 9.83%; in that of `CN1CCN(C(=O)N2c3ccccc3CCc3ccccc32)CC1`, 0.29%.
Turning to `Cc1[nH]nc(-c2ccc(OCc3cnn(-c4ccccc4)c3)cc2O)c1Oc1ccc(Cl)cc1`, the inhibition was 4.97%.
Regarding `COc1ccccc1/C=C/CN1CCC(CO)(Cc2ccccc2)CC1`, the inhibition is 65.4% (active).
In the case of `COC(=O)CC(CC(=O)OC)n1cccc1` it was 6.12%; in that of `CCN(CC(=O)Nc1ccc(OC)cc1)C(=O)CSCc1ccc(C)cc1`, -9.04%; in that of `COc1cccc(CN(C)C(=O)CC23CC4CC(CC(C4)C2)C3)c1OC`, -2.54%.
For `Cc1ccc(O)c(NC(=S)NC(=O)COc2ccc(Br)cc2)c1`, the inhibition is -1.7%.
As for `CSc1ncccc1C(=O)Nc1ccc(C)cn1`, the inhibition is -28.8%.
As to `Cc1ccc(CN(Cc2cccnc2)C(=S)Nc2cc(Cl)ccc2C)cc1`, the inhibition was 12.8%.
`N#Cc1ccsc1NC(=O)CN1CCN(S(=O)(=O)c2cc(Cl)ccc2Cl)CC1`: the inhibition is 1.78%.
In the case of `COc1cccc2cc(C(N)=O)/c(=N\NC(=O)c3ccccc3)oc12`, the inhibition was 61.3% (active).
Consider `COc1cc(OC)nc(N/N=C(\c2ccccc2)c2ccncc2)n1`, for which the inhibition is 7.9%.
For the molecule `Cc1ccc(S(=O)(=O)c2cc3c(=O)n4cccc(C)c4nc3n(CCc3ccccc3)c2=N)cc1C`, the inhibition is 1.35%.
In the case of `COc1ccc(OC)c(CNC(=O)C2CCCN(c3nc4ccccc4o3)C2)c1` (configuration not stated), the inhibition was 1.69%.
In the case of `CCOC(=O)CNC(=O)N1c2ccccc2Sc2ccccc21` it was 2.43%; in that of `COc1ccc(CCNC(=O)C(=O)NCC2OCCN2S(=O)(=O)c2cccs2)cc1OC` (configuration not stated), 1.51%.
For `COCCn1c(CN(Cc2ccccc2)Cc2ccccc2)nc2c1c(=O)n(C)c(=O)n2C`, the inhibition was 9.35%.
In the case of `O=C(NC(Nc1nc2ccc([N+](=O)[O-])cc2s1)(C(F)(F)F)C(F)(F)F)c1ccccc1` it was 87.4% (active).
Take `Cc1cccc(S(=O)(=O)N2CN(CC3CCCO3)c3nc4ccccc4nc32)c1` (configuration not stated): the inhibition was 31.4%.
Take `Nc1ccc(C(=O)N2CCN(S(=O)(=O)c3ccc(Cl)cc3)CC2)cc1[N+](=O)[O-]`: the inhibition is 98.7% (active).
Consider `O=C(c1ccccc1)c1ccc2nc(N3CCCCC3)c3nncn3c2c1`, for which the inhibition was 6.66%.
In the case of `CC(C)OCCCNc1ncnc2c1[nH]c1ccc(F)cc12` it was 62% (active).
`COc1ccc(/C=N/N=C2/C(=O)Nc3ccccc32)cc1O`: the inhibition is 58.7% (active).
In the case of `CN1CCN(NC(=O)Nc2ccc(Br)cc2)CC1` it was -5.05%; in that of `Cc1ccccc1C1=N/C(=C/c2cccnc2)C(=O)O1`, -7.01%.
`CCCCNc1nc2c(c(=O)n(C)c(=O)n2C)n1Cc1cccc(OC)c1`: the inhibition is 73.1% (active).
Regarding `Cc1cc(=O)oc2cc(OCC(=O)N3CCN(c4ccc(F)cc4)CC3)c(Cl)cc12`, the inhibition was 6.77%.
Regarding `COc1cc(C(=O)N2CCN(C3CCC(C)CC3)CC2)cc(OC)c1OC` (configuration not stated), the inhibition was 5.83%.
Turning to `O=C1Cc2ccccc2Sc2ccc(Cl)cc21`, the inhibition was 3%.
`COc1ccc(-n2c(SCC(=O)Nc3ccc4c(c3)OCO4)nnc2C(C)N2CCCCC2)cc1` (configuration not stated): the inhibition was 7.4%.
`Cc1cc(C)c2nc(N3CCC(C(=O)NCCN4CCOCC4)CC3)sc2c1`: the inhibition is 42.9%.
In the case of `COc1ccccc1C(CNC(=O)c1cccc(NS(=O)(=O)c2ccc(Br)cc2)c1)N(C)C` (configuration not stated) it was 4.43%; in that of `COCCn1cnnc1SCC(=O)Nc1cccc(S(=O)(=O)N2CCCCC2)c1`, -21.3%; in that of `COc1cccc(C(=O)Nc2c3c(nn2-c2cccc(C)c2C)CS(=O)(=O)C3)c1OC`, 5.94%.
In the case of `CCCCn1c(SCC(=O)N2CCCC2=O)nc2cc(S(N)(=O)=O)ccc21` it was 5.29%; in that of `CSc1ncccc1C(=O)Nc1nc2ccc(F)cc2s1`, 56.9% (active).

The term inhibition denotes the drop in the measured response relative to a control, in per cent.
